This is an account of results in PubChem BioAssay.

For some of these results: Results with a measured potency or affinity are listed apart. Active and inactive are the calls of the source.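 The calls were made as follows, unless noted: active = primary screen hit whose calcium fluorescence ratio, in both repeats, exceeds the weak agonist control mean by 3 SD; inactive = the rest.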

The subject of test [1] is TRPC4 beta (transient receptor potential cation channel C4), mouse. Briefly: TRPC4 cation channel opening, retest – cell-based, Fluo4 calcium, HEK293 TRPC4beta/mu-opioid, duplicates, 10 µM, confirmation (AID 2426;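 active = fluorescence ratio normalized to control raised more than 50% in primary screen plus both repeat runs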;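 as to activation: percent rise of integrated ratio over buffer wells lacking compound which define 0%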). The settings on record: Fluo4 calcium fluorescence, at 10 µM; active compounds read high.
For test [2], the system named is transient receptor potential cation channel C4 beta (TRPC4), mouse. Briefly: TRPC4 cation channel opening, second retest – cell-based, second round, Fluo4, HEK293 TRPC4beta/mu-opioid, 1 µM, confirmation (AID 2461;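 active = primary screen active and over 50% activation in each of two duplicate runs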). The settings on record: Fluo4 calcium fluorescence, at 1 µM; active compounds read high.
The subject of test [3] is TRPC4 (transient receptor potential cation channel C4 beta), mouse. Nature of the test: potentiation of DAMGO EC20 TRPC4 response – cell-based, second round, Fluo-4, HEK293 TRPC4beta/mu-opioid, 1 µM, confirmation (AID 2554;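 active = primary screen hit whose fluorescence ratio, in both repeats, exceeds the weak agonist control mean by 3 SD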). The settings on record: DAMGO EC20, Fluo-4 calcium flux, at 1 µM; active compounds read high.
For test [4], the system named is TRPC4 beta (transient receptor potential cation channel C4), mouse. Briefly: potentiation of DAMGO EC20 TRPC4 response – cell-based, Fluo-4, HEK293 TRPC4beta/mu-opioid, confirmation (AID 2555). The note with it: DAMGO EC20, Fluo-4 calcium flux, at 10 µM; active compounds read high.
Test [5] has as its target Short transient receptor potential channel 4 (Mus musculus) (UniProt Q9QUQ5). Nature of the test: blockers of DAMGO-evoked TRPC4 calcium flux – cell-based, Fluo4, HEK293 TRPC4beta/mu-opioid, confirmation (AID 2636;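 active = calcium signal cut by more than 3 SD below the full-agonist control yet still positive, in both repeats and the earlier primary screen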). The note with it: at 10 µM; active compounds read high.
Test [6] shares this target. Nature of the test: blockers of DAMGO-evoked TRPC4 calcium flux – cell-based, second round, Fluo4, HEK293 TRPC4beta/mu-opioid, 1 µM, confirmation (AID 2637;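 active = calcium signal ratio cut to more than 3 SD under the fully stimulated control mean yet still positive, in both repeats and the primary screen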;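 as to inhibition: percent of integrated ratio relative to wells lacking test compound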). The settings on record: at 1 µM; active compounds read high.
The target is the same in test [7]. Nature of the test: potentiation of DAMGO-evoked TRPC4 calcium signal – cell-based, HEK293 TRPC4/mu-opioid, Fluo-4 calcium, EC20 DAMGO, dose response (AID 434941;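 active = earlier screen potentiator hit that boosts the TRPC4 ion channel at some dose, with a dose response; inactive = no potentiation, no dose response, or not a prior hit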;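 also: calcium entry triggered by an EC20 dose of DAMGO at the co-expressed mu-opioid receptor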). The note with it: HEK293 TRPC4/mu-opioid cells, Fluo-4 calcium fluorescence; series mostly up to 20 µM.
Test [8] has as its target Short transient receptor potential channel 6 (Mus musculus) (UniProt Q61143). Nature of the test: TRPC6 blockade by TRPC4 inhibitor hits – cell-based, HEK293, membrane potential dye, duplicate, selectivity assay for TRPC4 inhibitor project, confirmation (AID 434948;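 active = active in primary screen and both duplicates, each dropping signal beyond three positive-control SD with fluorescence still positive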). The note with it: HEK293 TRPC6, membrane potential dye fluorescence, at 10 µM, stimulated with maximal-effect acetylcholine; active compounds read high.

The target is the same in test [9]. Briefly: TRPC6 opening by TRPC4 activator hits – cell-based, HEK293, membrane potential dye, duplicate, selectivity assay for TRPC4 activator project, confirmation (AID 434950;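 active = membrane potential signal rise above negative control mean plus 3 SD in both duplicates, also active in the earlier TRPC4 screen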;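 as to activation: 0% = buffer only wells and 100% = acetylcholine maximal-effect wells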). The settings on record: HEK293 TRPC6, membrane potential fluorescence, at 10 µM; activation: active compounds read high; outcome: activation.
The target is the same in test [10]. Briefly: positive modulators of mouse TRPC6 channel – HEK293 cells, membrane potential dye, duplicate, selectivity assay for TRPC4 potentiator project, confirmation (AID 434952;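 active = compound raising the membrane signal above positive-control mean plus 3 SD in both repeats, and a primary screen hit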). The note with it: HEK293 TRPC6, membrane potential dye fluorescence, at 10 µM, maximal acetylcholine added after compound; active compounds read high.
Test [11] has as its target Short transient receptor potential channel 4 (Mus musculus) (UniProt Q9QUQ5). Nature of the test: calcium flux activators in TRPC4/5HT1a cells, counter-screen for TRPC4 activator project, cell-based, second counter screen, HEK293 TRPC4/5HT1a, Fluo-4 (AID 434977;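 active = calcium signal rise above buffer-control mean plus 5 SD in both duplicates, and also a hit in the primary screen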;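 as to activation: plate controls were assay buffer for no effect and maximal serotonin response for full effect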). The note with it: Fluo-4 calcium flux, at 10 µM; active compounds read high.
Test [12] can be described thus: serotonin-gated TRPC4 signal block – cell-based, second counter screen, HEK293 TRPC4/5HT1a, Fluo-4, counter-screen for TRPC4 inhibitor project, confirmation (AID 434978;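 active = primary screen active whose calcium signal fell more than 3 SD beyond the full-serotonin control mean in both duplicate plates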;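 as to outcome: serotonin given first at submaximal then at maximal dose after compound preincubation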). The note with it: Fluo-4 calcium flux, at 10 µM, serotonin added to trigger calcium flux; active compounds read high.
Test [13] relates to TRPC4 (mouse), co-expressed with 5HT1a in HEK293. Briefly: enhancement of serotonin-evoked TRPC4 response – cell-based, second counter screen, HEK293 TRPC4/5HT1a, Fluo-4, counter-screen for TRPC4 potentiator project, confirmation (AID 434979;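 active = signal rise over 3 SD above mean of control wells given weak agonist, in both repeats and first screen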). The note with it: Fluo-4 calcium flux, at 10 µM, serotonin added at its EC20 dose; active compounds read high.
The nature of test [14]: nonspecific calcium rise without TRPC4 – cell-based, HEK293 mu-opioid receptor line, counter-screen for TRPC4 activator project, confirmation (AID 449723;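 active = hit in primary screen, with calcium signal over 5 SD above buffer well mean in both duplicates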;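 also: counter screen cells carry the mu-opioid receptor alone and lack TRPC4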). The settings on record: HEK293 mu-opioid cells, Fluo-4 calcium fluorescence, at 10 µM; active compounds read high.
A short description of test [15]: nonspecific potentiation of DAMGO calcium response – cell-based, HEK293 mu-opioid receptor line, counter-screen for TRPC4 allosteric potentiator project, confirmation (AID 449724;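 active = calcium signal rise more than 3 SD above the low-dose agonist control mean, in both duplicate plates and the primary screen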;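 also: HEK293 cells carrying mu-opioid receptor only with no TRPC4 channel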). The settings on record: HEK293 mu-opioid receptor cells, Fluo-4 calcium flux, at 10 µM, compound added before EC20 DAMGO stimulus; active compounds read high.
A short description of test [16]: nonspecific flux increase, KCNQ1-free cells – parental CHO cells, counter-screen for KCNQ1 potentiator project (AID 493006;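 active = duplicate-averaged activation above buffer control mean plus 5 SD of those controls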). The note with it: parental CHO-K1 cells, FluxOR thallium flux, at 10 µM; active compounds read high.
Test [17] has as its target Potassium voltage-gated channel subfamily KQT member 1 (Homo sapiens) (UniProt P51787). Briefly: enhancement of KCNQ1 channel thallium flux – FluxOR thallium flux, CHO cells, duplicates, confirmation (AID 493007;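 active = potentiation averaged over duplicate wells exceeding buffer-only control mean by more than 3 SD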;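 also: cells depolarized by a potassium plus thallium sulfate stimulus after compound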). The settings on record: KCNQ1 cell line, FluxOR thallium flux fluorescence, at 10 µM; active compounds read high, % of reference activator effect, buffer zero.
Test [18] deals with Potassium voltage-gated channel subfamily KQT member 2 (Rattus norvegicus) (UniProt O88943). Briefly: KCNQ2 thallium flux enhancement – KCNQ2-CHO-K1 cells, selectivity assay for KCNQ1 potentiator project (AID 493009;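 active = mean duplicate potentiation above the buffer control mean plus 5 SD of buffer wells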;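 also: assay conditions were tuned for KCNQ1 rather than KCNQ2 modulators; signal is max minus min fluorescence divided by baseline after thallium stimulus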). The note with it: FluxOR thallium flux fluorescence, at 10 µM; active compounds read high, scaled: buffer 0, activator control 100.
Test [19] concerns the target Potassium voltage-gated channel subfamily KQT member 1 (Homo sapiens) (UniProt P51787). Briefly: KCNQ1 activators by electrophysiology – IonWorks patch clamp, KCNQ1-CHO cells, orthogonal assay for KCNQ1 potentiator project, confirmation (AID 493184;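 active = current rise at least 3 SD above the untreated control mean in each of two repeat wells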). The settings on record: automated patch clamp current, at 10 µM; active compounds read high.

Chain of Short transient receptor potential channel 4 (Mus musculus) (Q9QUQ5 whole entry, looked up): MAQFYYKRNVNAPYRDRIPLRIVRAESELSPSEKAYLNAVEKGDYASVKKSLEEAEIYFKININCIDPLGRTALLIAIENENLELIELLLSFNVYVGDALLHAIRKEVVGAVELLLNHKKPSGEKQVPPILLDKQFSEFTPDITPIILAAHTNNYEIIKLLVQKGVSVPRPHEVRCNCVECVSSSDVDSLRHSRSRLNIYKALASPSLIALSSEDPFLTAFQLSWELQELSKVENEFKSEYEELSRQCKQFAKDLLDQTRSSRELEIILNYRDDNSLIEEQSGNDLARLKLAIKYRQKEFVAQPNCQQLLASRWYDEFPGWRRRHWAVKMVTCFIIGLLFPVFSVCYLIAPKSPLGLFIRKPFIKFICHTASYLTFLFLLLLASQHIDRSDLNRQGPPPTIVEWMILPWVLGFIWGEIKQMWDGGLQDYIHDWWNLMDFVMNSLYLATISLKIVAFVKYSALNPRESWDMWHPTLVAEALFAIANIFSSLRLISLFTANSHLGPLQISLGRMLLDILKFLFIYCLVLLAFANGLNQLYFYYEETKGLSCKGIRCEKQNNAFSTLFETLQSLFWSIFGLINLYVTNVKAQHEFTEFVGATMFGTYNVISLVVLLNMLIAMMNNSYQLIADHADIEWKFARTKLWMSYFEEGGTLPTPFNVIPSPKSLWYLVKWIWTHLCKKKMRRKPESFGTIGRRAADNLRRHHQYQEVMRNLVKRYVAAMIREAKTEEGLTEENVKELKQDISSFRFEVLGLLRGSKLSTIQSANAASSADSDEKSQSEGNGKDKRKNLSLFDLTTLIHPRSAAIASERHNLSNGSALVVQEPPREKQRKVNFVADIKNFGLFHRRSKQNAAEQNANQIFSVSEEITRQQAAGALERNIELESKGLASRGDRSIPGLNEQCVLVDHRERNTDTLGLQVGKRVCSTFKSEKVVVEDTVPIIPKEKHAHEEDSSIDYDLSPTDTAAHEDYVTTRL
Chain of Short transient receptor potential channel 6 (Mus musculus) (Q61143 whole entry, looked up): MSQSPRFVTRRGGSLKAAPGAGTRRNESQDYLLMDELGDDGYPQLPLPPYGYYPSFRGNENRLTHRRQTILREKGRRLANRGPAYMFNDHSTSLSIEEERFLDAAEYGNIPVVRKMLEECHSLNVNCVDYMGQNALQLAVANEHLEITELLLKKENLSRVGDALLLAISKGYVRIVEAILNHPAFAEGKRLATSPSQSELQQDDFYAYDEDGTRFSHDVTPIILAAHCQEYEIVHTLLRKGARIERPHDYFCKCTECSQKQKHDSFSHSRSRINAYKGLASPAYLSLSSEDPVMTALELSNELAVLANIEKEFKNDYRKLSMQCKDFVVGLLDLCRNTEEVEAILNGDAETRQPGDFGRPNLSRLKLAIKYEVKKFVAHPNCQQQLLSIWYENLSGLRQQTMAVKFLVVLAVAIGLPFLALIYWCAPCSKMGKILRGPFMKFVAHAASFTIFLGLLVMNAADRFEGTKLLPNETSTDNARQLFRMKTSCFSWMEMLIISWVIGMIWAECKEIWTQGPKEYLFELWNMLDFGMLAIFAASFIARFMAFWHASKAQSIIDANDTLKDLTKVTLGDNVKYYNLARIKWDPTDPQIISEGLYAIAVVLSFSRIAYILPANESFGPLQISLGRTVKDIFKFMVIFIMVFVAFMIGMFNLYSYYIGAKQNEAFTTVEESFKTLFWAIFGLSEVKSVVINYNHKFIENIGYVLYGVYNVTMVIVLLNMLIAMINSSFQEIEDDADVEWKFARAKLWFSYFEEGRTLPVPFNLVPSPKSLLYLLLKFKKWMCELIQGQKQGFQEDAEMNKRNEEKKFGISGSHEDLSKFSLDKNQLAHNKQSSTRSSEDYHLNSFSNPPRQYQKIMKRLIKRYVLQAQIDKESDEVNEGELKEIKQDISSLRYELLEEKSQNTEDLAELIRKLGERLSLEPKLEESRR
Chain of Potassium voltage-gated channel subfamily KQT member 1 (Homo sapiens) (P51787 whole entry, looked up): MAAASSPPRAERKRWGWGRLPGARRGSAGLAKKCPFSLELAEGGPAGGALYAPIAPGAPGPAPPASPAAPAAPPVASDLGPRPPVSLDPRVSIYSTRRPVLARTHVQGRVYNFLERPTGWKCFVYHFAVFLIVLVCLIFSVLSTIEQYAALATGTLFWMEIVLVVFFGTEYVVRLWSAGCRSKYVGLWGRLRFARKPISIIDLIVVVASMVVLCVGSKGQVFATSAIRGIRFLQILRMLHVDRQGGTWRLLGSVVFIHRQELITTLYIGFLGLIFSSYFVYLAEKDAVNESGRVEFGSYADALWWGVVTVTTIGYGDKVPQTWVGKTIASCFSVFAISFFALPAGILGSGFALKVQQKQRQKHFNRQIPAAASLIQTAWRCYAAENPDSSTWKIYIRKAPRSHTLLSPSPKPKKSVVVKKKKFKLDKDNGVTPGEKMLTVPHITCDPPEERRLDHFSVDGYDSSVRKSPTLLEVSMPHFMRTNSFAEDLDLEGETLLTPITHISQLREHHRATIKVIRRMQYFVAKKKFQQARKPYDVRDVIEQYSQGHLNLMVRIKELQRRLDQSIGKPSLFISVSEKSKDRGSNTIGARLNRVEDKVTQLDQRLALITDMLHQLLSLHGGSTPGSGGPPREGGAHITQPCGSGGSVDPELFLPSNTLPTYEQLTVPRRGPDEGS
Chain of Potassium voltage-gated channel subfamily KQT member 2 (Rattus norvegicus) (O88943 whole entry, looked up): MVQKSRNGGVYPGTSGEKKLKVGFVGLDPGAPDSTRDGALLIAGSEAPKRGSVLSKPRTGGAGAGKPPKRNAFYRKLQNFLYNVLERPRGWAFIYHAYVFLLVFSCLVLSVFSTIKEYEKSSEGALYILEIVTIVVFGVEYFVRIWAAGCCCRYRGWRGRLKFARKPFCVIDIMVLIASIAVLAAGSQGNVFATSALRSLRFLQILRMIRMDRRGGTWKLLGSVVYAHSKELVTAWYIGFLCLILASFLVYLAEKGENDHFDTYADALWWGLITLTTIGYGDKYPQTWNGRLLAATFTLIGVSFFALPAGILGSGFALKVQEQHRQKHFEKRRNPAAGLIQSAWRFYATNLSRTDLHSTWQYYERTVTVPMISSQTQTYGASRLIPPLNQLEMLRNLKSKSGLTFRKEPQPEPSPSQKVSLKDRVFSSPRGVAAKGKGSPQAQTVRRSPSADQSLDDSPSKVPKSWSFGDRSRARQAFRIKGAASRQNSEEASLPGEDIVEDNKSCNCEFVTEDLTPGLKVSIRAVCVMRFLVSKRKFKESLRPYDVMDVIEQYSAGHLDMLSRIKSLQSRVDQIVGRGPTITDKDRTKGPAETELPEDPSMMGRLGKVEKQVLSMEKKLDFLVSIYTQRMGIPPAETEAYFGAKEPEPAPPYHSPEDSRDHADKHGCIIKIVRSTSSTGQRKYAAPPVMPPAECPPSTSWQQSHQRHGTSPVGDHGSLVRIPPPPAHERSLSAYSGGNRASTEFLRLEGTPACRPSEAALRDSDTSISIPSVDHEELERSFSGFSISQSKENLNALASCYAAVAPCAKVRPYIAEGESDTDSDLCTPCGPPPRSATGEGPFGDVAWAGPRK

As to `Cc1cc(NCc2ccccc2)nc2ccccc12`, the activation in test [1] was 95% (active); in [11], 5.93% (active). The result in [2], in [3], in test [4], in test [5], in [6] and in test [7] was inactive. Besides, the outcome in [9], in test [10], in [13], in [14], in test [15] and in [16] was inactive. Besides, the result in test [17], in test [18] and in test [19] was inactive. In addition, the inhibition in test [8] is 53.5% (active); in [12], 26.2% (active).

Turning to `CCOC(=O)C1(CC2CC2)CCN(Cc2cn[nH]c2-c2ccccc2)CC1`, the outcome in test [1], in test [2], in test [3], in [4], in test [7] and in test [8] was inactive. In addition, the result in [10], in test [11], in test [13], in test [14] and in test [15] was inactive. Besides, the inhibition in test [5] is 97% (active); in test [6], 47% (active); in test [12], 35.9% (active). Further, the activation in test [9] was 91% (active).

Turning to `CN(C)C1(CNC(=O)CC(NC(=O)c2ccccc2Cl)c2ccccc2)CCCCC1` (centres undefined), the outcome in test [1], in test [2], in test [3], in test [4], in test [7] and in [8] was inactive. Also, the result in [10], in test [11], in test [12], in test [13], in test [14] and in test [15] was inactive. The values for the inhibition in test [5] and in [6] were 88% (active) and 78% (active), respectively. Further, the activation in test [9] is 44.5% (active).

In the case of `Cc1ccc(S(=O)(=O)NCCC(=O)NCC(c2ccco2)N2CCCCC2)cc1C` (centres undefined), the activation in [1] was 82% (active); in test [9], 37% (active). Also, the result in test [2], in test [3], in [4], in [5], in test [7] and in test [8] was inactive. Also, the outcome in test [10], in test [11], in test [12], in test [13], in [14] and in test [15] was inactive. Moreover, the inhibition in test [6] was 80% (active).

Take `Cc1ccc2c(nc3s/c(=C\c4ccc(-c5ccccc5C(=O)O)o4)c(=O)n32)c1C`: the activation in [1] is 232% (active); in test [9], 805% (active); in test [11] it was 182% (active); in test [14] it was 203% (active). Besides, the result in test [2], in test [3], in test [4], in [5], in test [6] and in test [7] was inactive. Besides, the call in [8], in test [10], in [13] and in test [15] was inactive. Also, in test [12], the inhibition is 28.9% (active).

For the compound `Cc1ccccc1OCC(O)Cn1c(=N)n(Cc2ccccc2)c2ccccc21` (centres undefined), the activation in [1] was 70% (active); in test [9], 52.5% (active); in test [11] it was 9.48% (active); in [14], 18.7% (active). For the same compound, the result in test [2], in [3], in test [4], in test [6], in test [7] and in test [10] was inactive. In addition, the result in test [13] and in [15] was inactive. Moreover, the figures for the inhibition in test [5], in test [8] and in [12] were 84% (active), 39.5% (active) and 38% (active), respectively.

Regarding `Cc1ccc(S(=O)(=O)Nc2cccc(C(=O)NCC(c3ccccc3)N(C)C)c2)cc1F` (centres undefined), the activation in test [1] was 84% (active); in test [9], 37.5% (active). Besides, the result in [2], in test [3], in test [4], in [5], in test [7] and in test [8] was inactive. Further, the result in test [10], in test [11], in test [12], in test [13], in test [14] and in test [15] was inactive. Moreover, the inhibition in [6] was 78% (active).

Turning to `CN(C)CCN(C(=O)C1CCCCC1)c1nc2cc3c(cc2s1)OCO3`, the outcome in test [1], in test [2], in test [3], in test [4], in test [6] and in test [7] was inactive. Also, the result in [8], in [9], in test [10], in [11], in test [12] and in test [13] was inactive. In addition, the outcome in test [14] and in [15] was inactive. Also, the inhibition in test [5] is 75% (active).

For `CC1CCCN(CCOCCOc2ccccc2-c2ccccc2)C1` (centres undefined), the result in [1], in test [2], in test [3], in test [4], in test [7] and in test [8] was inactive. Also, the outcome in test [10], in test [11], in test [13], in [14] and in test [15] was inactive. For the same compound, the inhibition was 90% (active) in test [5], 53% (active) in test [6] and 30.7% (active) in test [12]. Further, the activation in test [9] is 82% (active).

Consider `O=c1c2c(-c3ccccc3)csc2ncn1/N=C/c1cccc([N+](=O)[O-])c1O`, for which the outcome in test [1], in test [2], in test [3], in test [4], in test [7] and in [8] was inactive. In addition, the call in [9], in test [10], in test [13], in test [14] and in test [15] was inactive. In addition, the inhibition in test [5] was 90% (active); in test [6], 39% (active); in test [12], 27.2% (active). In addition, in test [11], the activation is 36.1% (active).
